Records with an inconclusive call do not appear. Activity calls are given as the source filed them. Calls come from the whole dose curve; as a rule, active = well fitted inhibition curve with a large enough effect; inconclusive = small, poorly fitted or top-dose-only effect; inactive = flat fitted curve, though single readings scatter.
Experiments:
Assay in all cases: qHTS profiling for inhibitors of Plasmodium falciparum proliferation (AID 504749); note: nearly all actives have a fitted effect of over 60% in size
Conditions in all cases: P. falciparum in erythrocytes, SYBR Green DNA, 72 h; series mostly up to 28.7 µM
DIV17 = test system: DIV17
How it was run: (§1)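 In a 72 h erythrocytic culture (37 C, humidified, 5% CO2) at 2.5% hematocrit and 0.3% starting parasitemia, compounds were tested; SYBR Green I in detergent lysis buffer stained parasite DNA overnight.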

DIV30 = test system: DIV30
How it was run: as §1

Dd2 = test system: Dd2
How it was run: as §1

ECU = test system: ECU
How it was run: as §1

FAB9 = test system: FAB9
How it was run: as §1

GB4 = test system: GB4
How it was run: as §1

HB3 = test system: HB3
How it was run: as §1

ICS = test system: ICS
How it was run: as §1

JCK = test system: JCK
How it was run: as §1

N140 = test system: N140
How it was run: as §1

Measured: Potency
Potency is the fitted concentration of half-maximal effect.

CCCCOc1cc(C(=O)OCCN(CC)CC)ccc1N
inactive: all assays above

CCCCCCCCCCCCOS(=O)(=O)O
inactive: all assays above

CCC(=O)c1ccc(O)cc1
inactive: all assays above

CCOc1ccc2ccccc2c1C(=O)N[C@@H]1C(=O)N2[C@@H]1SC(C)(C)[C@@H]2C(=O)O
inactive: all assays above

NS(=O)(=O)c1cc2c(cc1Cl)NC(CSCc1ccccc1)=NS2(=O)=O
inactive: all assays above

CC(=O)Nc1ccc(/C=N/NC(N)=S)cc1
inactive: all assays above

CC(C)(C)NCC(O)COc1ccc(NC(=O)NC2CCCCC2)cc1 (stereo not given)
inactive: all assays above

Cc1cc(O)cc2c1O[C@](C)(CCC[C@H](C)CCC[C@H](C)CCCC(C)C)CC2
active: ICS 8910 nM
inactive: all other assays above

CC1(C)[C@@H]2CC[C@@]1(C)C(=O)C2
inactive: all assays above

Nc1ccc(S(=O)(=O)NC(=O)c2ccccc2)cc1
inactive: all assays above

CCCOC(=O)c1ccccc1
inactive: all assays above

Nc1ccc(S(=O)(=O)Nc2nccs2)cc1
inactive: all assays above

Cc1cc(C(C#N)c2ccc(Cl)cc2)c(Cl)cc1NC(=O)c1cc(I)cc(I)c1O (stereo not given)
inactive: all assays above

O=C1OC(OC(=O)c2cccnc2Nc2cccc(C(F)(F)F)c2)c2ccccc21 (stereo not given)
inactive: all assays above

CCOC(=O)[C@H](CCc1ccccc1)N[C@@H](C)C(=O)N1C(=O)N(C)C[C@H]1C(=O)O
inactive: all assays above

O=C(Oc1ccccc1C(=O)O)c1ccccc1O
inactive: all assays above

O=Cc1ccccc1C=O
inactive: all assays above

CC1=C(/C=C/C(C)=C/C=C/C(C)=C/C(=O)O)C(C)(C)CCC1
inactive: all assays above

CC(=O)Oc1ccc(C2(c3ccc(OC(C)=O)cc3)C(=O)Nc3ccccc32)cc1
inactive: all assays above

Nc1nc2c(ncn2CCC(CO)CO)c(=O)[nH]1
inactive: all assays above

Cc1cccc(C)c1NC(=O)CN(CC(=O)O)CC(=O)O
inactive: all assays above

CC12CCC(CC1)C(C)(C)O2
inactive: all assays above

NC(=O)NNc1ccccc1
inactive: all assays above

NC(CSCC(=O)O)C(=O)O (stereo not given)
inactive: all assays above

CC(O)COc1ccccc1 (stereo not given)
inactive: all assays above

CCCCN(CCCC)CCCOC(=O)c1ccc(N)cc1
inactive: all assays above

[O-][n+]1cccc(CO)c1
inactive: all assays above

O=C(O)c1ccccn1
inactive: all assays above

O=C(O)c1ccccc1O
inactive: all assays above

C#CCN(C)Cc1ccccc1
inactive: all assays above

COc1cc2[nH]c(=O)[nH]c(=O)c2cc1OC
inactive: all assays above

Nc1ncnc2c1ncn2[C@@H]1O[C@H](CO)[C@@H](O)[C@H]1O
inactive: all assays above

Cc1cc2c(cc1S(N)(=O)=O)S(=O)(=O)CCC2
inactive: all assays above

CC[C@@]1(c2ccccc2)NC(=O)N(C)C1=O
inactive: all assays above

Cc1cc(CC(=O)O)n(C)c1C(=O)c1ccc(Cl)cc1
inactive: all assays above

CC1(C)OC(=O)NC1=O
inactive: all assays above

NCC(=O)CCC(=O)O
inactive: all assays above

O=C1NC(=O)[C@@]2(CCOc3ccc(F)cc32)N1
inactive: all assays above

Cc1ncc(COP(=O)(O)O)c(C=O)c1O
inactive: all assays above

CCCc1c(OCCCCc2nn[nH]n2)ccc(C(C)=O)c1O
inactive: all assays above

CC(C)(C)C(=O)NCCCC(=O)O
inactive: all assays above

CCC(=O)Nc1ccc(O)cc1
inactive: all assays above

O=C(O)c1ccccc1-c1ccc(C(F)(F)F)cc1
inactive: all assays above

Cc1cc(N)c2ccccc2[n+]1CCCCCCCCCC[n+]1c(C)cc(N)c2ccccc21
active: DIV17 287 nM | DIV30 256 nM | Dd2 63.1 nM | ECU 2510 nM | FAB9 199 nM | GB4 144 nM | HB3 794 nM | ICS 100 nM | JCK 1120 nM | N140 251 nM

C[C@H](N)[C@H](O)c1cccc(O)c1
inactive: all assays above

CC(=O)CCC(=O)O
inactive: all assays above

O=C1c2c(O)cccc2Cc2cccc(O)c21
inactive: all assays above

Source: PubChem BioAssay (NCATS)
